Structures are written as SMILES. Records with an inconclusive call do not appear. A call without a number means that no potency is given here. Calls of active or inactive are those of the source. Calls come from the whole dose curve; as a rule, active = well fitted cell-killing curve with a large enough effect in the repeat runs; inconclusive = weak or mixed curves, or effect the other way; inactive = flat fitted curve, though single readings scatter.

This assay in a line: cAMP Responsive Elements (CRE) small molecule agonists, cell-based qHTS assay: qHTS cell viability counter screen (AID 2060914). Note: nearly all actives have a fitted effect of over 50% in size. The note with it: CRE-bla HEK293T viability, CellTiter-Glo luminescence, 5 h; series mostly up to 92.4 µM. The essentials: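 Luminescence read-out (CellTiter-Glo, 30 min RT) of ATP-based viability in CRE-bla HEK 293T cells, run in the same wells as the β-lactamase reporter assay after 3 h compound treatment at 37 °C.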
`Oc1ccc2ccc3cccc4ccc1c2c34`: the Potency entry is “inactive”.

Consider `CC/C(=N\OC/C=C/Cl)C1=C(O)CC(C2CCOCC2)CC1=O` (configuration not stated), for which the Potency entry is “inactive”.

In the case of `CN1C2CCC(C)(C)C1CC(OC(=O)C(O)(c1cccs1)c1cccs1)C2` (configuration not stated), the Potency entry is “inactive”. On to `CCSC(=O)N(CC)C1CCCCC1`, for which the Potency result is “inactive”. The entry for `Cc1c([N+](=O)[O-])cc2c(c1[N+](=O)[O-])C(C)(C)CC2(C)C` is “inactive”. Take `Cc1nnc2n1-c1sc(CCC(=O)N3CCOCC3)cc1C(c1ccccc1Cl)=NC2`: the Potency entry was “inactive”. For `c1ccc(CN2CCNCC2)cc1` the value was “inactive”.
